PubChem BioAssay AID1159580 (chemical genetic matrix, 2015)
About 2,000 (36%) of roughly 5,500 compounds were called active. Inconclusive results (about 18%) are left out. No stated cut-off is given here; in the data, active means normalized growth mostly below about 0.91 (no sharp cut-off); inconclusive means no clear call, values can overlap the other calls; inactive means mostly above about 0.92. The list shows a part of the results.

Assay: chemical genetic growth profiling, strain panel (AID 1159580);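 further: tested at 20 µM; growth read once vehicle control cultures reached saturation at 30 °C; 1 = growth at the plate median or of vehicle wells; lower values mean less growth of the strain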
Settings: growth OD

Measured: normalized growth

C[C@]12CCC(=O)C=C1C=CC1C2CC[C@@]2(C)C1CC[C@@]2(O)CCC(=O)O (some centres not stated)
inactive: S. cerevisiae deletion strains, locus YJR075W, strain HOC1, hits give low values 0.991 | S. cerevisiae deletion strains, locus YKL009W, strain mrt4, hits give low values 0.962 | S. cerevisiae deletion strains, locus YKL068W, hits give low values 0.995 | S. cerevisiae deletion strains, locus YKL085W, strain MDH1 (second series), hits give low values 0.993 | S. cerevisiae deletion strains, locus YKL085W, strain MDH1, hits give low values 0.993 | S. cerevisiae deletion strains, locus YKL160W, strain elf1, hits give low values 0.996 | S. cerevisiae deletion strains, locus YKL190W, strain CNB1, hits give low values 1.01 | S. cerevisiae deletion strains, locus YKR001C, strain vps1, hits give low values 0.98 | S. cerevisiae deletion strains, locus YKR026C, strain gcn3, hits give low values 1.03 | S. cerevisiae deletion strains, locus YKR091W, strain srl3, hits give low values 1.01 | S. cerevisiae deletion strains, locus YLL001W, strain dnm1, hits give low values 1.01 | S. cerevisiae deletion strains, locus YLL026W, hits give low values 1 | S. cerevisiae deletion strains, locus YLL041C, strain sdh2, hits give low values 1.01 | S. cerevisiae deletion strains, locus YLR027C, strain aat2, hits give low values 1.01 | S. cerevisiae deletion strains, locus YLR039C, strain RIC1, hits give low values 0.986 | S. cerevisiae deletion strains, locus YLR058C, strain SHM2, hits give low values 0.994 | S. cerevisiae deletion strains, locus YLR102C, strain apc9, hits give low values 0.999 | S. cerevisiae deletion strains, locus YLR113W, strain HOG1, hits give low values 1.06 | S. cerevisiae deletion strains, locus YLR221C, strain rsa3, hits give low values 1.01 | S. cerevisiae deletion strains, locus YLR258W, strain gsy2, hits give low values 1.02 | S. cerevisiae deletion strains, locus YLR262C, strain YPT6 (second series), hits give low values 0.93 | S. cerevisiae deletion strains, locus YLR262C, strain YPT6, hits give low values 0.983 | S. cerevisiae deletion strains, locus YLR268W, strain sec22, hits give low values 0.929 | S. cerevisiae deletion strains, locus YLR320W, strain mms22, hits give low values 1.01 | S. cerevisiae deletion strains, locus YLR330W, strain CHS5, hits give low values 1.02 | S. cerevisiae deletion strains, locus YLR342W, strain FKS1 (second series), hits give low values 1.05 | S. cerevisiae deletion strains, locus YLR342W, strain FKS1, hits give low values 0.995 | S. cerevisiae deletion strains, locus YLR357W, strain rsc2, hits give low values 1.01 | S. cerevisiae deletion strains, locus YLR370C, strain arc18, hits give low values 1.02 | S. cerevisiae deletion strains, locus YLR371W, strain rom2, hits give low values 0.985 | S. cerevisiae deletion strains, locus YLR384C, strain iki3, hits give low values 1.02 | S. cerevisiae deletion strains, locus YLR418C, strain cdc73, hits give low values 0.977 | S. cerevisiae deletion strains, locus YML016C, strain PPZ1, hits give low values 0.99 | S. cerevisiae deletion strains, locus YML032C, strain rad52, hits give low values 0.978 | S. cerevisiae deletion strains, locus YML120C, strain ndi1, hits give low values 1.02 | S. cerevisiae deletion strains, locus YML124C, strain tub3, hits give low values 0.996 | S. cerevisiae deletion strains, locus YMR058W, strain fet3, hits give low values 1.02 | S. cerevisiae deletion strains, locus YMR078C, strain ctf18, hits give low values 0.979 | S. cerevisiae deletion strains, locus YMR125W, strain sto1, hits give low values 1.04 | S. cerevisiae deletion strains, locus YMR129W, hits give low values 1.03 | S. cerevisiae deletion strains, locus YMR205C, strain PFK2, hits give low values 1.05 | S. cerevisiae deletion strains, locus YMR223W, strain ubp8, hits give low values 1.01 | S. cerevisiae deletion strains, locus YMR231W, strain pep5, hits give low values 1.02 | S. cerevisiae deletion strains, locus YMR263W, strain SAP30, hits give low values 0.988 | S. cerevisiae deletion strains, locus YMR307W, strain GAS1, hits give low values 1.01 | S. cerevisiae deletion strains, locus YNL067W, strain RPL9B, hits give low values 0.969 | S. cerevisiae deletion strains, locus YNL071W, strain lat1, hits give low values 1.01 | S. cerevisiae deletion strains, locus YNL128W, strain TEP1, hits give low values 0.995 | S. cerevisiae deletion strains, locus YNL153C, strain GIM3, hits give low values 0.977 | S. cerevisiae deletion strains, locus YNL183C, strain NPR1, hits give low values 0.995 | S. cerevisiae deletion strains, locus YNL209W, strain ssb2, hits give low values 1.02 | S. cerevisiae deletion strains, locus YNL233W, strain BNI4, hits give low values 0.99 | S. cerevisiae deletion strains, locus YNL248C, strain rpa49, hits give low values 1.04 | S. cerevisiae deletion strains, locus YNL250W, strain rad50, hits give low values 0.993 | S. cerevisiae deletion strains, locus YNL271C, strain bni1, hits give low values 0.986 | S. cerevisiae deletion strains, locus YNL298W, strain CLA4, hits give low values 0.984 | S. cerevisiae deletion strains, locus YNL307C, strain MCK1, hits give low values 0.989 | S. cerevisiae deletion strains, locus YNL322C, strain KRE1 (second series), hits give low values 1.02 | S. cerevisiae deletion strains, locus YNL322C, strain KRE1, hits give low values 1 | S. cerevisiae deletion strains, locus YNR049C, strain mso1, hits give low values 1.02 | S. cerevisiae deletion strains, locus YNR052C, strain pop2, hits give low values 0.996 | S. cerevisiae deletion strains, locus YOL006C, strain TOP1, hits give low values 0.951 | S. cerevisiae deletion strains, locus YOL012C, strain htz1 1.54 | S. cerevisiae deletion strains, locus YOL147C, strain pex11, hits give low values 0.989 | S. cerevisiae deletion strains, locus YOR001W, strain rrp6, hits give low values 1 | S. cerevisiae deletion strains, locus YOR061W, strain CKA2, hits give low values 0.995 | S. cerevisiae deletion strains, locus YOR069W, strain VPS5, hits give low values 0.985 | S. cerevisiae deletion strains, locus YOR070C, strain gyp1, hits give low values 1.03 | S. cerevisiae deletion strains, locus YOR080W, strain dia2, hits give low values 1.02 | S. cerevisiae deletion strains, locus YOR083W, strain WHI5, hits give low values 0.965 | S. cerevisiae deletion strains, locus YOR106W, strain vam3, hits give low values 1.01 | S. cerevisiae deletion strains, locus YOR136W, strain idh2, hits give low values 0.987 | S. cerevisiae deletion strains, locus YOR144C, strain elg1, hits give low values 0.994 | S. cerevisiae deletion strains, locus YOR184W, strain ser1, hits give low values 0.977 | S. cerevisiae deletion strains, locus YOR231W, strain MKK1, hits give low values 1.05 | S. cerevisiae deletion strains, locus YOR265W, strain rbl2, hits give low values 1.02 | S. cerevisiae deletion strains, locus YOR270C, strain vph1, hits give low values 1.05 | S. cerevisiae deletion strains, locus YOR290C, strain snf2, hits give low values 1.02 | S. cerevisiae deletion strains, locus YOR316C, strain cot1, hits give low values 0.995 | S. cerevisiae deletion strains, locus YPL051W, strain arl3, hits give low values 1 | S. cerevisiae deletion strains, locus YPL055C, strain LGE1, hits give low values 1.02 | S. cerevisiae deletion strains, locus YPL078C, strain atp4, hits give low values 1.01 | S. cerevisiae deletion strains, locus YPL106C, strain sse1, hits give low values 1.01 | S. cerevisiae deletion strains, locus YPL240C, strain hsp82, hits give low values 1.02 | S. cerevisiae deletion strains, locus YPL241C, strain CIN2, hits give low values 1 | S. cerevisiae deletion strains, locus YPL256C, strain CLN2, hits give low values 1.1 | S. cerevisiae deletion strains, locus YPR119W, strain clb2, hits give low values 0.994 | S. cerevisiae deletion strains, locus YPR141C, strain kar3, hits give low values 0.982 | S. cerevisiae deletion strains, locus YPR163C, strain tif3, hits give low values 0.991 | S. cerevisiae deletion strains, locus YPR167C, strain met16, hits give low values 0.995 | S. cerevisiae deletion strains, strain wtn01, hits give low values 0.953 | S. cerevisiae strains, strain wild type, hits give low values 1
